# Assay outcomes deposited in PubChem by National Center for Advancing Translational Sciences (NCATS).
# BRCA1 expr up: qHTS Assay to Identify Small Molecule Activators of BRCA1 Expression; MCF7-BRCA1-FFLuc reporter, luminescence, 48 h; response scale: scaled: vehicle 0%, 10 µM genistein 100%; Potency, µM (top dose mostly 46.1 µM), inactives show top-dose activation, actives largely listed as activators; 380,000 compounds, 1.1% hits; AID 624202, 2012; also: potency is read from the fitted curve at half-maximal effect; nearly all actives have a fitted effect of over 80% in size
#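 Using MCF7 cells harboring a BRCA1 firefly luciferase reporter, plated 2 h before compound pinning, the screen measured luminescence after 48 h incubation. Responses were normalized to DMSO and 10 microM genistein, then fitted for concentration-effect.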
# Giardia kill: Small Molecules that selectively kill Giardia lamblia: qHTS. Giardia lamblia trophozoite viability. activity change, % at 7.66 µM, hits read low. 340,000 compounds, 0.15% hits. AID 540267, 2011; in the data active = activity change below about -80%; inconclusive = between about -30% and that limit;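 also: parasites exposed to compound for two days anaerobically before the ATP read; % is scaled to controls: 0 for no effect and ±100 for the full control effect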
#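 Anaerobic 48 hrs incubation at 37 deg C of 100 trophozoites/well with test compounds; ATPLite 1-Step luminescence, 15-30 min RT, reports cellular ATP as viability.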
# IL2 activator: qHTS of IL-2 Activators. activation, % (series mostly up to about 46 µM). 360,000 compounds, 0.065% hits. IL-2 activation reporter assay, cell-based qHTS; stimulated with anti-CD3/CD4/CD28 beads; in transgenic mouse T cells; in the data active = activation above about 50%; inconclusive = mostly about 30% to 49%; also: 0% is about no effect
#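 Unstimulated transgenic mouse T cells; 60-min compound exposure; bead-based TCR/CD4/CD28 stimulation; 18 h culture, 37 degrees C; dual fluorescence (EGFP, DsRed) plate cytometry.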
# rTrxR1 inhibitor: qHTS Assay for Inhibitors of Mammalian Selenoprotein Thioredoxin Reductase 1 (TrxR1): qHTS; Thioredoxin reductase 1, cytoplasmic (Rattus norvegicus), O89049; recombinant rTrxR1, NADPH fluorescence consumption, selenite substrate; Potency, µM (doses to about 114 µM), for inactives: top-dose activity change, negative = inhibition, most hits filed as inhibitors; 390,000 compounds, 1% hits; AID 588453, 2011; also: potency is read from the fitted curve at half-maximal effect; % is scaled to controls: 0 for no effect and ±100 for the full control effect; nearly all actives have a fitted effect of over 65% in size
#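 Rat TrxR1 (90 nM in the dispensed reagent) was pre-reduced with 400 uM NADPH for 5 min at room temperature, then incubated with compound for 15 min. After 400 uM selenite was added, NADPH fluorescence (Ex 340/Em 450 nm) was followed for 8 min.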
# IDH1 R132H inh: qHTS for Inhibitors of mutant isocitrate dehydrogenase 1 (IDH1): qHTS; IDH1-R132H enzyme, NADPH consumption, diaphorase/resazurin fluorescence; Potency, µM (highest dose often 76.6 µM), inactives show top-dose activity change, negative = inhibition, usual class: inhibitors; 390,000 compounds, 0.093% hits; also: potency is read from the fitted curve at half-maximal effect; % is scaled to controls: 0 for no effect and ±100 for the full control effect; nearly all actives have a fitted effect of over 65% in size
# Target sequence (O75874 whole entry R132H, stated change not applied): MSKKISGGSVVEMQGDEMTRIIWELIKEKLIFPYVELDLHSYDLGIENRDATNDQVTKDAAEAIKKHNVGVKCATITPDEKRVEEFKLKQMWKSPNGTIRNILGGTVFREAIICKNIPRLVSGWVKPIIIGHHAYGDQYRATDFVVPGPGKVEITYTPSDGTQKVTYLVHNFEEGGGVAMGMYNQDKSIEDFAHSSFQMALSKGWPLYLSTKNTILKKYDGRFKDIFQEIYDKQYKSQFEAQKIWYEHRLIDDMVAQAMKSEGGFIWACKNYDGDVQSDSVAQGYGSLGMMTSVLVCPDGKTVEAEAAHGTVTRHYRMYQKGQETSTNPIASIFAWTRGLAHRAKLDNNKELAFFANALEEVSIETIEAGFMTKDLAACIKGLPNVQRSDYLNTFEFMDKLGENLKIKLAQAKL
#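 IDH1-R132H (0.5 ug/mL dispensed) in pH 7.5 Tris buffer was preincubated 30 min with compound, then given a substrate mix of 0.016 mM NADPH and 2 mM alpha-KG for 80 min at room temperature; remaining NADPH was read by diaphorase/resazurin fluorescence.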
# TrxR1 substrate: qHTS Assay for Substrates of Mammalian Selenoprotein Thioredoxin Reductase 1 (TrxR1): qHTS; Thioredoxin reductase 1, cytoplasmic (Rattus norvegicus), O89049; purified TrxR1 substrate turnover, NADPH consumption readout; Potency, µM (titrated, usually from 114 µM), for the others: at the highest dose activity change, negative = substrate turnover; 390,000 compounds, 0.01% hits; AID 588456, 2011; also: potency is read from the fitted curve at half-maximal effect; % is scaled to controls: 0 for no effect and ±100 for the full control effect; nearly all actives have a fitted effect of over 50% in size
#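 Rat TrxR1, dispensed at 90 nM, was prereduced with 400 uM NADPH (final) for 5 min at ~22 deg C, then incubated with compound 15 min before 400 uM selenite. A first-read NADPH fluorescence drop versus no-compound background flagged substrates.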
# Starred values were filed as active, the others as inactive; u = inconclusive; x = not tested or not shown; ! = not active in a repeat; [ ] = remark or other dose. Hits are enriched below; roughly 2.2% of the tested compounds scored in any of these assays. Unless noted, calls follow the shape of the dose curve; as a rule, active = well fitted curve in the direction sought with a large enough effect; inconclusive = small, poorly fitted or top-dose-only effect, or another doubt; inactive = no such curve, though single readings can be large; an effect the other way counts as inactive or inconclusive.
SMILES,BRCA1 expr up,Giardia kill,IL2 activator,rTrxR1 inhibitor,IDH1 R132H inh,TrxR1 substrate
O=C(CCN1CCCCC1)c1ccccc1,0%,7,-2,u,2%,10%[2.29 µM]
O=C(O)c1cnn(-c2nc(-c3ccc(Br)cc3)cs2)c1C(F)(F)F,5µM*,-5,0,9%,-6%,8%
c1ccn2cc(CSC3=NCCS3)nc2c1,6.3µM*,-3,1,-31%,2%,-12%
COc1ccc(C2CC(c3cccs3)=NN2C(=O)CCl)cc1OC (configuration not stated),-90%,-4,-3,7.9µM*,-4%,0%
CC(=O)Nc1ccc(NC(=O)Nc2ccc3c(c2)N(C)C(=O)CS3)cc1,-3%,4,-2,4%[57.1 µM],5%,5%
CC(=O)Oc1ccc(-c2cc3c(OC(C)=O)cc(OC(C)=O)cc3oc2=O)cc1,6%,25,-1,101%,6%,275%
NS(=O)(=O)c1ccc(N2N=C(c3ccccc3)CC2c2cccc(F)c2)cc1 (configuration not stated),-43%,-18,-5,39%,-14%,757%
COc1ccc(C(=O)O/N=C(\N)c2ccc(Cl)cc2)cc1,2.5µM*,3,-1,3%,-6%,-3%
O=S(=O)(c1cccs1)N1CCN(c2nc(-c3cccs3)nc3ccccc23)CC1,23%,3,x,-20%,x,-2%
COC(=O)c1ccc(C2C=C(c3ccc(Cl)cc3)Nc3nc4ccccc4n32)cc1 (configuration not stated),x,x,x,-7%[57.1 µM],-18%,-10%[57.1 µM]
O=C(NCCOc1ccccc1Cl)c1cc(F)c(F)cc1Cl,7.1µM*,-22,0,2%,2%,-3%
Oc1ccc(NCc2ccccc2OCc2ccccc2Cl)cc1,x,x,x,32µM*,x,-9%
Fc1ccc(-c2cc(-c3ccc(F)cc3)c3c(n2)-c2cc(F)ccc2OC3)cc1,4%,x,x,50%,3%,30%
CCc1sc(C(=O)Nc2ccc3nc(C)sc3c2)cc1C,3.2µM*,5,0,11%,7%,3%
COc1cccc(NC(=O)Cn2c(=O)n(CCCC(=O)NCc3ccc4c(c3)OCO4)c(=O)c3ccccc32)c1,0%,x,x,13%,-9%,5%
CCn1c2ccccc2c2cc(/C=N/n3cn[nH]c3=S)ccc21,-63%,10,-1,u,1%,-2%
O=C(N/N=C/c1ccc2c(c1)OCO2)C1CC1,7.9µM*,42,-5,31%,9%,1%
O=C(NCc1ccccn1)Nc1ccc(Cl)cc1Cl,7.9µM*,-29,0,-18%,-4%,-13%
CC1(C)Cc2c(C#N)c(N3CCOCC3)nc(-c3ccccc3)c2CO1,-19%,8,0,14%[57.1 µM],5%,27%[57.1 µM]
Cc1ccc(CNC(=O)CCc2nnc3n(C)c(=O)c4sccc4n23)cc1,18%,x,x,-3%,-5%,-5%
Cc1ccccc1-n1c(C)cc(/C=C(\C#N)C(=O)NCC2CCCO2)c1C (configuration not stated),14µM*,-15,0,-12%,11%,-1%
CCc1noc(-c2ccc(N3CCC(C)CC3)c([N+](=O)[O-])c2)n1,8.9µM*,x,x,9%,14%,-10%
Oc1ccc(NCc2ccc(OCc3ccccc3)cc2)cc1,-1%,-14,-1,28µM*!,6%,-10%
Nc1ccc2c(c1)C(=O)c1ccccc1-2,26%,16,0,20%,8%,0%
CCCC1(C)Nc2ccccc2-c2nc3ccccc3n21 (configuration not stated),8.9µM*,7,-2,141%[57.1 µM],6%,253%[57.1 µM]
SMILES,BRCA1 expr up,Giardia kill,IL2 activator,rTrxR1 inhibitor,IDH1 R132H inh,TrxR1 substrate
O=C(c1cc2ccccc2o1)N1CCCC1,56%,-19,-1,-11%,3%,-8%
Cc1c(-c2ccccc2)[nH]n2c(=O)c3c(nc12)CCCC3,3.2µM*,1,0,-4%,5%,12%
COc1cc(-c2nnc(SCCOc3ccc(Cl)cc3)o2)cc(OC)c1OC,-9%,x,x,-4%,3%,-5%
Cc1cc(O)c(C(c2ccccc2)N2CCN(C)CC2)c(=O)n1Cc1ccco1 (configuration not stated),x,x,x,8.9µM*,20%,1%[57.1 µM]
CCc1noc(-c2ccc(N3CCCCC3)c([N+](=O)[O-])c2)n1,7.1µM*,x,x,4%,18%,-8%
O=C1COCCN1,x,22,x,14%,x,0%
S=C(c1ccc(-c2ccc(Cl)c(Cl)c2)o1)N1CCOCC1,u,-13,-2,28µM*,-2%,-7%
Cc1cccc(N2CCN(Cc3ccc([N+](=O)[O-])o3)CC2)c1C,11%,-86*,-1,u,6%,-1%
CCc1cc2cc3c(cc2nc1SCC(=O)N1CCN(C(=O)c2ccco2)CC1)OCO3,-23%,8,0,2%[57.1 µM],8%,6%[57.1 µM]
Cc1nc2ccccn2c1C(=O)N/N=C/c1ccc([N+](=O)[O-])cc1,18%,3,0,-6%,2%,-2%
O=C(Nc1ccc2nsnc2c1)c1cccs1,-9%,-2,2,-11%,6%,-1%
O=S(=O)(Nc1cccc(-c2ccc(N3CCCCCC3)nn2)c1)c1ccccc1Cl,75%,u,0,24%[57.1 µM],0%,5%[57.1 µM]
CCN(CC)C(=S)SCC(=O)c1ccccc1,7.9µM*,-14,-1,-8%,18%,-13%
O=C(COc1ccccc1C(=O)Nc1ccccc1)NCCCCc1ccccc1,0%,x,x,6%,x,-7%
COc1cc2nc(N3CCCN(C)CC3)nc(NC3CCOCC3)c2cc1OC,-29%,x,x,-20%,x,77%
O=C(NC1CCCCC1)c1ccc(CSc2nc3cccnc3n2Cc2ccc(F)cc2)cc1,x,x,x,15%,-9%,4%
O=C(/C=C/c1ccco1)N(Cc1ccccc1F)C1CCS(=O)(=O)C1 (configuration not stated),-13%,3,-2,28µM*,1%,-3%
Cc1csc(SCC(=O)Nc2nc(-c3ccccc3)cs2)n1,63%,-16,-1,-7%[57.1 µM],-2%,-6%
COc1cc(-c2nnc(-c3cccs3)o2)cc(OC)c1OC,0%,3,0,2%[57.1 µM],-4%,27%[57.1 µM]
COc1ccc(C(=O)NCC(=O)OCc2cc(=O)n3nc(C4CCCCC4)sc3n2)cc1,0%,x,x,1%[57.1 µM],-14%,0%[57.1 µM]
COc1ccc2nc(Sc3c([N+](=O)[O-])nc(C)n3Cc3ccccc3)[nH]c2c1,-19%,-8,-3,7.1µM*,5%,-12%
Cc1ccc2nc(SCC(=O)N3CCN(C(=O)c4ccco4)CC3)[nH]c2c1,-59%,-2,-4,u,4%,-5%
